Values without a mark were called inactive. Where a call stands in place of a potency, no number is given. Calls of active or inactive are those of the source. Calls come from the whole dose curve; as a rule, active = well fitted curve in the direction sought with a large enough effect in the repeat runs; inconclusive = weak or mixed curves; inactive = flat fitted curve, though single readings scatter.
Test: qHTS assay to test for compound auto fluorescence at 535 nm (green) in HepG2 cell free culture (AID 720686)
Details: Cell-free medium, green autofluorescence 485/535 nm; series mostly up to 91.3 µM

Row | Structure (SMILES) | outcome | fluorescence, % of fluorescein control
1 | SCCc1cnccn1 | inactive | –
2 | O=C1NC(=O)c2cccc3cccc1c23 | inactive | –
3 | CC1CCCC(=O)C1=O (stereo unspecified) | inactive | –
4 | CCC1CCC(CCC(=O)O)C1 (stereo unspecified) | inactive | –
5 | BrC(Br)C(Br)Br | inactive | –
6 | O=c1[nH]c2cc(C(F)(F)F)c(N3CCOCC3)cc2n(CP(=O)(O)O)c1=O | inactive | –
7 | Cc1c(C2(c3cc(Br)c(O)c(Br)c3C)OS(=O)(=O)c3ccccc32)cc(Br)c(O)c1Br | inactive | –
8 | O=C(O)CN1C(=O)c2cccc3cccc(c23)C1=O | inactive | –
9 | CCCCCC | inactive | –
10 | O=C(O)c1cccc(C[C@@H]2COc3ccc(OCc4nc5cc(F)ccc5s4)cc3[C@@H]2O)c1 | inactive | –
11 | COC(OC)OC | inactive | –
12 | O=C(O)CCC(=O)OC[C@@H](NC(=O)C(Cl)Cl)[C@H](O)c1ccc([N+](=O)[O-])cc1 | inactive | –
13 | CC(O)Cn1cnc2c1c(=O)n(C)c(=O)n2C (stereo unspecified) | – | -0.0191% [at 18.6 µM]
14 | CCCOC(=O)c1c(Cl)c(Cl)c(Cl)c(Cl)c1C(=O)OCCC | inactive | –

Test: qHTS assay to test for compound auto fluorescence at 460 nm (blue) in HepG2 cells (AID 720687)
Details: autofluorescence 405/460 nm, 1 h; series mostly up to 91.3 µM
How it was run: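 Cells (2,000/well in MEM with 10% FBS) attached overnight at 37 C, then were exposed to compound or DMSO for 1 hr at 37 C, 5% CO2. Fluorescence read at Ex/Em 405/460 nm, expressed as triamterene-equivalent signal.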

Row | Structure (SMILES) | Potency | fluorescence, % of fluorescent control
15 | N[C@@H](Cc1cc(I)c(O)c(I)c1)C(=O)O | inactive | –
16 | CCCCCCCC/C=C\CCCCCCCC(=O)OCCO | inactive | –
17 | COc1ccc(CCN(C)CCCN2CCc3cc(OC)c(OC)cc3CC2=O)cc1OC | inactive | –
18 | CC(=O)C(C)=O | inactive | –
19 | O=C(O)c1ccc(O)cc1O | inactive | –
20 | CCN(CC)CCOC(=O)C(c1ccccc1)c1ccccc1 | inactive | –
21 | COc1ccc(C(=O)NCc2ccc(OCCN(C)C)cc2)cc1OC | inactive | –
22 | CC[C@@H](CO)NCCN[C@@H](CC)CO | – | -0.0204% [at 18.6 µM]
23 | CC(=O)N[C@@H](Cc1ccc(O)cc1)C(=O)O | inactive | –
24 | Cc1cn([C@H]2C[C@H](F)[C@@H](CO)O2)c(=O)[nH]c1=O | inactive | –
25 | c1ccc(CNc2ncnc3c2ncn3C2CCCCO2)cc1 (stereo unspecified) | inactive | –
26 | CCCCCc1ccco1 | inactive | –
27 | CCCCC(CC)COS(=O)(=O)O (stereo unspecified) | inactive | –
28 | CC1CCCO1 (stereo unspecified) | inactive | –
29 | c1ccc(CCCc2ccncc2)cc1 | inactive | –
30 | O=C1NC(=O)c2cccc3cccc1c23 | inactive | –
31 | CC1CCCC(=O)C1=O (stereo unspecified) | inactive | –
32 | CCC1CCC(CCC(=O)O)C1 (stereo unspecified) | inactive | –
33 | BrC(Br)C(Br)Br | inactive | –
34 | O=c1[nH]c2cc(C(F)(F)F)c(N3CCOCC3)cc2n(CP(=O)(O)O)c1=O | inactive | –
35 | Cc1c(C2(c3cc(Br)c(O)c(Br)c3C)OS(=O)(=O)c3ccccc32)cc(Br)c(O)c1Br | inactive | –
36 | O=C(O)CN1C(=O)c2cccc3cccc(c23)C1=O | inactive | –
37 | CCCCCC | inactive | –
38 | O=C(O)c1cccc(C[C@@H]2COc3ccc(OCc4nc5cc(F)ccc5s4)cc3[C@@H]2O)c1 | inactive | –
39 | COC(OC)OC | inactive | –
40 | O=C(O)CCC(=O)OC[C@@H](NC(=O)C(Cl)Cl)[C@H](O)c1ccc([N+](=O)[O-])cc1 | inactive | –
41 | CC(O)Cn1cnc2c1c(=O)n(C)c(=O)n2C (stereo unspecified) | – | 0.0234% [at 18.6 µM]

From PubChem BioAssay (Tox21)
